Source: PubChem BioAssay
Shown are actives, neighbours in structure and some others; about 11% of the full set was active somewhere.
USP28 block: inhibitors of human USP28 deubiquitinase; Q96RU2; purified USP28, Ub-rhodamine cleavage fluorescence, 30 min; inhibition, % at 25 µM; 47,000 compounds, 3% hits; AID 1645857
USP17 inh: human USP17-like deubiquitinase inhibition. A8MUK1. purified USP17, Ub-rhodamine cleavage fluorescence, 3 h. inhibition, % at 50 µM. 47,000 compounds, 6.5% hits. AID 1645855
USP30 inh: human USP30 deubiquitinase inhibition; Q70CQ3; purified USP30, Ub-rhodamine cleavage fluorescence; inhibition, % at 25 µM; 47,000 compounds, 5.3% hits; AID 1645860
The depositor's hits bear a star. Rule as the data show it: active = inhibition above about 30%; inactive = the rest.

SMILES	USP28 block	USP17 inh	USP30 inh
O=C(CCc1ccccc1)NC(c1ccccc1)c1ccccc1	-0.6	16.3	27.0
COc1ccc(C(=O)COC(=O)c2cccc(NC(=O)c3ccc(Cl)cc3)c2)cc1	-4.5	22.6	17.1
CC(=O)Nc1ccc2nc(NC(=O)C34CC5CC(CC(C5)C3)C4)sc2c1	6.7	37.2*	13.5
O=C(Nc1ccccc1Cl)c1ccn(COc2ccccc2F)n1	29.0	66.4*	56.8*
O=C(NCc1ccc(F)cc1)c1noc2c1CCc1sccc1-2	-17.2	0.5	18.6
CCOC(=O)c1c(C)oc2ncnc(N(CCO)c3ccccc3)c12	-10.7	-10.8	-39.0
CCc1nc(-c2csc(S(=O)(=O)NCc3ccccc3)c2)no1	-0.5	-11.3	0.0
